Compound activity deposited in PubChem BioAssay by National Center for Advancing Translational Sciences (NCATS).
Rows were chosen to be rich in hits. Some 2.7% of all compounds tested hit in one or more screens of this group.
gsp ag: agonists of gsp mutant (McCune-Albright syndrome). hit rate 0.13% among 340,000. gsp mutant cells, cAMP HTRF, 30 min. Potency, µM (highest dose often 76.9 µM), inactives show top-dose activation (cAMP increase), most hits filed as activators. AID 624287; active = well fitted activation curve with a large enough effect; inconclusive = small, poorly fitted or top-dose-only effect, or another doubt; inactive = no such curve, though single readings can be large or run the other way; cell line not stated here;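 also: phosphodiesterase inhibitor Ro 20-1724 added with compounds to block cAMP breakdown; potency is read from the fitted curve at half-maximal effect; nearly all actives have a fitted effect of over 60% in size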
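Cells in DMEM/10% FBS with G418 were pretreated with compounds in DMSO plus […] (300 uM stock) for 30 min at 37C. cAMP was measured by HTRF (cAMP-d2 plus anti-cAMP antibody-K) after 30 min at room temperature.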
RXFP1 ag: activates the human relaxin receptor RXFP1. Q9HBX9. HEK293T-RXFP1 cAMP TR-FRET, 30 min; response scale: percent of porcine relaxin response, buffer zero. Potency, µM (series often up to 57.5 µM), for the others: at the highest dose activation, actives largely listed as activators. hit rate 0.3% among 370,000; active = well fitted activation curve with a large enough effect; inconclusive = small, poorly fitted or top-dose-only effect; also: potency is read from the fitted curve at half-maximal effect; % is scaled to controls: 0 for no effect and ±100 for the full control effect; nearly all actives have a fitted effect of over 60% in size
Target sequence (Q9HBX9 whole entry, looked up): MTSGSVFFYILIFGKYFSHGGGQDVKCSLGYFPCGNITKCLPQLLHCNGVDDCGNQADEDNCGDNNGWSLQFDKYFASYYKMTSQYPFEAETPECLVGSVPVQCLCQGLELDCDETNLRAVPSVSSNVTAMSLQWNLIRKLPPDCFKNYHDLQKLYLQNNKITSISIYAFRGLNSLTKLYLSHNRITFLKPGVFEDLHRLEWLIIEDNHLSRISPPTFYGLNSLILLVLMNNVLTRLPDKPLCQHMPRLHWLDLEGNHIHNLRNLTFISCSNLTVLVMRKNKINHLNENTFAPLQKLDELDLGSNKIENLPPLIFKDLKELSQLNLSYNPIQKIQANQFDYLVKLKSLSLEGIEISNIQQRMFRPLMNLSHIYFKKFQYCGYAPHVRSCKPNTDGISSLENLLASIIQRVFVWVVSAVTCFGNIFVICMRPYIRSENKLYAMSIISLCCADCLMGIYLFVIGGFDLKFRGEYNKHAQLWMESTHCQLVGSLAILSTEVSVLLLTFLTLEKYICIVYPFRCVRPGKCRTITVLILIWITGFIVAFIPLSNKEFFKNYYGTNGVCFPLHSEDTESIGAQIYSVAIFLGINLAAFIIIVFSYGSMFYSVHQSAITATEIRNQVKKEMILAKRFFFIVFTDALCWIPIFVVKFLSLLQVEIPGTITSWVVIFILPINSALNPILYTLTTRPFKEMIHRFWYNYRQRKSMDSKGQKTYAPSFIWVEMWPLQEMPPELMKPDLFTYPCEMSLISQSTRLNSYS
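Agonist response is measured as cAMP accumulation in an RXFP1-transfected HEK293T line under PDE4 inhibition. Values are scaled between buffer-only and 29 nM porcine relaxin, and EC50s come from standard Hill equation fits.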
pAkt inh: Akt phosphorylation inhibition | activity change, % for hits at 50 µM | hit rate 0.32% among 360,000 | Neuro2A IGF-stimulated pAkt S473 HTRF, 20 min; stronger effect = lower value | AID 651550; in the data active = activity change below about -80%; inconclusive = mostly about -51% to -80%; also: % is scaled to controls: 0 for no effect and ±100 for the full control effect
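Neuro2A cells in DMEM with 0.5% FBS, overnight at 37 deg C, given compound at single 50 µM final, then IGF (6 nM final) for 20 min at 37 deg C. Lysed; phospho-Akt Ser473 by HTRF after 24 h, 665/615 ratio.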
gsp antag: antagonizes gsp, the McCune-Albright syndrome mutation | gsp-mutant cells, cAMP HTRF, 30 min | Potency, µM (highest dose often 76.9 µM), inactives show top-dose activity change, negative = inhibition, actives largely listed as inhibitors | hit rate 0.4% among 340,000; calls by dose curve; cell line not stated here;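 also: intracellular cAMP measured with PDE inhibitor Ro 20-1724 present during compound exposure; potency is read from the fitted curve at half-maximal effect; % is scaled to controls: 0 for no effect and ±100 for the full control effect; nearly all actives have a fitted effect of over 65% in size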
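Cells in G418 medium, seeded 16-24 h, 37C; buffer exchange to DPBS + 1 mM CaCl2, 0.5 mM MgCl2, 0.05% BSA; cpds in DMSO + […] (300 uM stock), 30 min 37C; HTRF cAMP detection.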
ClpP mod: qHTS Assay for Activators of ClpP; ATP-dependent Clp protease proteolytic subunit (Bacillus subtilis (strain 168)), P80244; purified B. subtilis ClpP, FRET peptide cleavage, 20 min; Potency, µM (highest dose often 57.5 µM), for inactives: top-dose activity change, negative = active; hit rate 1.9% among 340,000; AID 651965, 2013; active = well fitted falling curve with a large enough effect; inconclusive = small, poorly fitted or top-dose-only effect; inactive = no such curve, though single readings can be large or run the other way; also: potency is read from the fitted curve at half-maximal effect; the source files actives as falling curves though it sought activators and does not explain the sign; nearly all actives have a fitted effect of over 65% in size
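Purified B. subtilis ClpP, 10 microg/mL final in Tris/HCl pH8 with KCl, BSA, glycerol and Tween-20, cleaved an Abz/nitrotyrosine-quenched decapeptide. Fluorescence (ex 320, em 430) was read at 0 and 20 min at room temperature. Delta was normalized to 5.8 microM ADEP and DMSO/no-enzyme controls.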
RXFP1 antag: blocks the human relaxin receptor RXFP1; Q9HBX9; HEK293-RXFP1, relaxin-stimulated cAMP HTRF, 30 min; stronger effect = lower value; activity change, negative = inhibition, % at 57.5 µM; hit rate 0.59% among 350,000;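 active = activity change of -60% or lower, but not beyond a set lower limit; inconclusive = change between -60% and -40%, or beyond the set limit; inactive = change above -40%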; also: % is scaled to controls: 0 for no effect and ±100 for the full control effect
An asterisk follows results filed as active; [ ] = remark or other dose.

For Nc1nnc(SCC(=O)NCCOc2ccccc2)s1 the results were gsp ag inconclusive, RXFP1 ag -2.8%, pAkt inh inactive, gsp antag 19.3%, ClpP mod 25.1µM* and RXFP1 antag -21.7.
For COc1ccc(NC(=O)CSc2nnc(NC(=O)c3ccco3)s2)cc1OC the results were gsp ag 12.8%, RXFP1 ag -2.4%, pAkt inh inactive, gsp antag -14.0%, ClpP mod -3.3% and RXFP1 antag -1.9.
Screening COc1cccc(/C=c2/[nH]c(=O)/c(=C\c3cccc(OC)c3OC)[nH]c2=O)c1OC returned ClpP mod -10.1%.
`COc1c(C)cccc1C(=O)Nc1ccc(Cl)c(-c2nc3cc(C)ccc3o2)c1` gave RXFP1 ag 1.4%, ClpP mod 25.1µM* and RXFP1 antag -23.0.
`COc1cc(OC)c(/C=C/c2ccc3ccccc3[n+]2[O-])c(OC)c1` gave ClpP mod -2.6%.
Screening O=c1[nH]c(=O)n([C@H]2O[C@H](CO)[C@@H](O)[C@@H]2O)cc1/C=C\Br returned RXFP1 antag 5.1.
Screening Nc1c(C(=O)NCc2ccco2)c2nc3ccccc3nc2n1CCc1ccccc1F returned gsp ag -19.4%, RXFP1 ag 0.3%, pAkt inh inactive, gsp antag -13.8%, ClpP mod 28.2µM* and RXFP1 antag -5.8.
Screening CCOC(=O)Nc1ccc2c(c1)N(C(=O)CCN1CCN(CCO)CC1)c1ccccc1S2 returned gsp ag -2.4%, pAkt inh -123.5%*, gsp antag 16.6%, ClpP mod 0.9% and RXFP1 antag -6.4.
For CCOC(=O)[C@]12CCC=C1N(Cc1ccc3c(c1)OCO3)C(=O)[C@H](CC(=O)NCC1CCCCC1)C2 the results were pAkt inh inactive and ClpP mod -1.8%.
`Cc1[nH]ccc(=O)c1OCC(=O)O` gave gsp ag -4.5%, RXFP1 ag 1.7%, pAkt inh inactive, gsp antag 2.1%, ClpP mod -0.9% and RXFP1 antag 1.0.
For CC(C)(C)NC(=O)C(C1CC1)n1c(=O)c(-c2ccco2)nc2ccccc21 (stereo not given) the results were pAkt inh inactive and ClpP mod 4.0%.
Screening Fc1ccc(Nc2nc(NCc3ccco3)nc3nccnc23)cc1 returned ClpP mod -0.5%.
For O=C(COC(=O)c1cccc(F)c1)Nc1cccnc1Cl the results were gsp ag -7.4%[15.4 µM], RXFP1 ag 4.5%, pAkt inh inactive, gsp antag 0.5%, ClpP mod 25.1µM* and RXFP1 antag -4.0.
Screening CCCc1nn2c(=O)cc(COC(=O)CNC(=O)COc3ccc(C)cc3)nc2s1 returned RXFP1 ag 2.1% and ClpP mod 0.9%.
CC(C)(C)c1ccc(C(=O)NCC(c2cccnc2)N2CCc3ccccc3C2)cc1 (stereo not given) was read as RXFP1 ag -2.3%, ClpP mod -2.0% and RXFP1 antag -76.9*.
O=C(NCc1ccccn1)c1coc(=O)c(Br)c1 was read as gsp ag 12.6%, RXFP1 ag 1.2%, pAkt inh inactive, gsp antag 9.9%, ClpP mod 15.8µM* and RXFP1 antag 0.8.
`C(=N\Nc1nc(N2CCOCC2)nc(N2CCOCC2)n1)/c1cccnc1` gave gsp ag 13.8%, RXFP1 ag -0.9%, pAkt inh -81.9%*, gsp antag -2.2%, ClpP mod 0.9% and RXFP1 antag -11.1.
Cc1cc(C)cc(OC(=O)C23CCC(C)(C(=O)O2)C3(C)C)c1 (stereo not given) was read as gsp ag 10.0%, RXFP1 ag -0.2%, pAkt inh inactive, gsp antag -3.2% and RXFP1 antag -16.3.
Screening CC(C)Cn1cc(C(=O)N2CCC(C)CC2)c2c3ccccc3n(C)c2c1=O returned gsp ag 27.4%, RXFP1 ag 4.1%, pAkt inh inactive, gsp antag 4.5% and RXFP1 antag -4.5.
Screening Cc1ccc(S(=O)(=O)N(C)c2ccc(OC(C)C(=O)N(C)c3ccccc3)cc2)cc1 (stereo not given) returned gsp ag -14.6%, RXFP1 ag 0.5%, pAkt inh inactive, gsp antag -31.7%, ClpP mod 1.0% and RXFP1 antag -17.6.
Screening O=C(CCc1ccccc1)Nc1nnc(-c2ccccn2)o1 returned gsp ag -30.6%, RXFP1 ag 0.3%, pAkt inh inactive, gsp antag 8.4%, ClpP mod 22.4µM* and RXFP1 antag 6.8.
`Cc1cc(NC(=O)CSc2nc3c(cc2C#N)CCC3)no1` gave gsp ag 11.5%[15.4 µM], RXFP1 ag inconclusive, pAkt inh inactive, gsp antag 0.6% and RXFP1 antag -3.7.
`COc1ccc(-n2c(=S)[nH]c3cc(C(=O)NCc4ccccc4OC)ccc3c2=O)c(OC)c1` gave gsp ag 3.3%[15.4 µM], RXFP1 ag -0.9%, pAkt inh inactive, gsp antag -35.2% and RXFP1 antag -15.1.
For CCCCN(C)c1c(C)nc2ccc(C(=O)NCCCn3ccnc3)cn12 the results were pAkt inh inactive and ClpP mod -0.7%.
CCCc1cc(C(=O)N(C2CCCCC2)C2CCCCC2)no1 was read as gsp ag -50.9%, RXFP1 ag -0.2%, pAkt inh inactive, gsp antag -25.7%, ClpP mod 1.5% and RXFP1 antag -70.4*.
`Fc1cccc(-c2cc3nc(-c4ccccc4)cc(N4CCC5(CC4)OCCO5)n3n2)c1` gave gsp ag 21.8%, RXFP1 ag 5.8%, pAkt inh inactive, gsp antag -5.1%, ClpP mod inconclusive and RXFP1 antag -3.5.
For O=C(CCc1nc(-c2ccccc2)c(-c2ccccc2)o1)OCc1ccc(Cl)cc1 the results were gsp ag 34.3%, RXFP1 ag 0.6%, pAkt inh inactive, gsp antag -3.1%, ClpP mod 31.6µM* and RXFP1 antag 4.0.
